Laboratory results from PubChem BioAssay (NCATS).
Unmarked numbers belong to inactive results. Results filed as inconclusive are left out. A call without a number means that no potency is given here. Active and inactive are the calls of the source. Calls come from the whole dose curve; as a rule, active = well fitted curve in the direction sought with a large enough effect; inconclusive = small, poorly fitted or top-dose-only effect, or another doubt; inactive = no such curve, though single readings can be large; an effect the other way counts as inactive or inconclusive.

Columns and labels:
[1] = test system: Zika virus NS2B-NS3 protease (unlinked); assay: Optimization of GU AMC qHTS for Zika virus inhibitors: Unlinked NS2B-NS3 protease assay (AID 1347151); note: series mostly up to about 52 µM; nearly all actives have a fitted effect of over 80% in size
Method in brief: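 Noncovalent NS2B hydrophilic domain–NS3 protease complex (25 nM final) in 10 mM Tris-HCl pH 8.0, 0.01% Tween 20; AMC substrate, room temperature 15 min (~20% conversion); fluorescence change normalized, 4-parameter Hill fit.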

[2] = test system: Zika virus NS2B-NS3 protease; assay: Primary screen GU AMC qHTS for Zika virus inhibitors (AID 1347154); note: nearly all actives have a fitted effect of over 70% in size
Method in brief: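 Unlinked Zika NS2B hydrophilic domain–NS3 protease complex at 25 nM in 10 mM Tris-HCl pH 8.0, 0.01% Tween 20, with an AMC peptide substrate. Fluorescence change (340/450 nm) over 15 min at room temperature, normalized to controls, fitted to 4-parameter Hill.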

[3] = molecular target: Lysine-specific demethylase 5B (Homo sapiens) (UniProt Q9UGL1); assay: Optimization screen for KDM5B Histone Demethylases FDH coupled qHTS against the LOPAC library (AID 1347166)
Method in brief: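 KDM5BDeltaAP (200nM final) preincubated 10 min with compound, then 12.5uM H3K4Me3, 25uM a-ketoglutarate, ascorbate, Fe(II), NAD+ and FDH added; 50mM HEPES pH 7.5, 0.01% Tween-20. NADH fluorescence (340/450 nm) change over 30 min, room temperature.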

[4] = qHTS to identify inhibitors of the type 1 interferon - major histocompatibility complex class I in skeletal muscle: primary screen against the NCATS LOPAC collection (AID 1347405);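 note: lytic HiBiT luminescence reporting HLA-B protein level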; note: potency is the fitted concentration of half-maximal effect
Method in brief: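 Immortalized human C25cl48 myoblasts with HiBiT knocked into endogenous HLA-B*08:01 were stimulated with 4.0 ng/ml IFN-beta and given compounds in a 7-point, 1:4.3 titration from 46 uM final; after 24 hrs, lytic HiBiT luminescence was read.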

[5] = qHTS to identify inhibitors of the type 1 interferon - major histocompatibility complex class I in skeletal muscle: primary screen against the NCATS Pharmaceutical Collection (AID 1347407);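 note: luminescence of HiBiT knocked into endogenous HLA-B as interferon-induced MHC class I level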
Method in brief: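 Immortalized human myoblasts (C25cl48) with HiBiT knocked into endogenous HLA-B*08:01 were stimulated with 4.0 ng/ml IFN-beta and treated with compounds ([…] top 46 uM) for 24 hrs at 37 C. HiBiT lytic luminescence read.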

[6] = qHTS for inhibitors of adenylyl cyclases using a fission yeast platform: a pilot screen against the NCATS LOPAC library (AID 1347410)
Method in brief: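 S. pombe CHP2027 (AC9-GNAS-PDE4D2) carrying PKA-repressed fbp1-GFP, incubated 18 h at 30C in EMM with LOPAC compounds at up to 57 uM. GFP gain-of-signal read by laser scanning cytometry; DMSO negative control.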

[7] = molecular target: Protein phosphatase 1D (Homo sapiens) (UniProt O15297); assay: RapidFire Mass Spectrometry qHTS Assay for Modulators of WT P53-Induced Phosphatase 1 (WIP1) (AID 1347424);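 note: amount of dephosphorylated VEPPL-S-QETFS peptide product formed by WIP1; series mostly up to about 63 µM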
Method in brief: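 10 nM WIP1 preincubated with compounds 1 hr at room temperature in pH 7.5 Tris buffer with 30 mM MgCl2, 1 mM TCEP; 2 uM VEPPL-pS-QETFS phosphopeptide for 5 min, formic acid quench; dephosphorylated product quantified by RapidFire MS against labelled standard.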

[8] = Validation qHTS assay for inhibitors of Activation Induced Cytidine Deaminase (AID): UDG Counterscreen signal (AID 1347427)
Method in brief: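 Counterscreen read of UDG activity (2 U/mL, 4/3x) in the FRET deamination format with AID (1 uM, 4/3x), DJC20/DJC23 substrates (250 nM, 4x), 4 h at room temperature. NaOH stop, fluorescence at 560 ex/665 em.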

[9] = molecular target: Single-stranded DNA cytosine deaminase (Homo sapiens) (UniProt Q9GZX7); assay: Validation qHTS assay for inhibitors of Activation Induced Cytidine Deaminase (AID): AID signal (AID 1347429)
Method in brief: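 AID and UDG were combined and compounds added at final up to 114 uM, then DJC20/DJC23 FRET substrate was added for 4 hr at room temperature. NaOH was then added for 30 min before fluorescence was read at 540/590 nm.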

[10] = molecular target: Protein phosphatase 1D (Homo sapiens) (UniProt O15297); assay: Rhodamine-PBP qHTS Assay for Modulators of WT P53-Induced Phosphatase 1 (WIP1) (AID 1347425)
Method in brief: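 WIP1 (5 nM final) was preincubated with compound for 1 hour at room temperature. It then dephosphorylated 10 uM VEPPL-pS-QETFS peptide in Tris-HCl pH 7.5 with 30 mM MgCl2. Released Pi was detected by 10 uM Rh-PBP fluorescence (ex 525/em 598 nm) read at 1-min intervals for 11 min, as delta f1 - f0.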

Sequence of Protein phosphatase 1D (Homo sapiens) (O15297 whole entry, looked up): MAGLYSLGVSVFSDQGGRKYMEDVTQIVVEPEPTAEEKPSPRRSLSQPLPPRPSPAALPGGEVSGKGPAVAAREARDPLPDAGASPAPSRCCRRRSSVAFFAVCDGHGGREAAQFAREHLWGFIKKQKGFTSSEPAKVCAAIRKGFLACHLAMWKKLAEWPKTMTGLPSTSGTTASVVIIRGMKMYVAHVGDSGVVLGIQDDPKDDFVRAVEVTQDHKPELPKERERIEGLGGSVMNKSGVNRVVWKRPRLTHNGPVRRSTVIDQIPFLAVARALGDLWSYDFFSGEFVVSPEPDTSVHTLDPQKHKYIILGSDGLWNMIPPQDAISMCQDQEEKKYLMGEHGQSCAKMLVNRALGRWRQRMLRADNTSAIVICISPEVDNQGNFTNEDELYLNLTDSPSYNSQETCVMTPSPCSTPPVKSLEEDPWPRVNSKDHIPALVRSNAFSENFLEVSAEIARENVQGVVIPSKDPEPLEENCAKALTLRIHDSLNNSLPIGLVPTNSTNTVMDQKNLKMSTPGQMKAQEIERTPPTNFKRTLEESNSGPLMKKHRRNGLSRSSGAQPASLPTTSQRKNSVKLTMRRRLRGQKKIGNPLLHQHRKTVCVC
Sequence of Lysine-specific demethylase 5B (Homo sapiens) (Q9UGL1 whole entry, looked up): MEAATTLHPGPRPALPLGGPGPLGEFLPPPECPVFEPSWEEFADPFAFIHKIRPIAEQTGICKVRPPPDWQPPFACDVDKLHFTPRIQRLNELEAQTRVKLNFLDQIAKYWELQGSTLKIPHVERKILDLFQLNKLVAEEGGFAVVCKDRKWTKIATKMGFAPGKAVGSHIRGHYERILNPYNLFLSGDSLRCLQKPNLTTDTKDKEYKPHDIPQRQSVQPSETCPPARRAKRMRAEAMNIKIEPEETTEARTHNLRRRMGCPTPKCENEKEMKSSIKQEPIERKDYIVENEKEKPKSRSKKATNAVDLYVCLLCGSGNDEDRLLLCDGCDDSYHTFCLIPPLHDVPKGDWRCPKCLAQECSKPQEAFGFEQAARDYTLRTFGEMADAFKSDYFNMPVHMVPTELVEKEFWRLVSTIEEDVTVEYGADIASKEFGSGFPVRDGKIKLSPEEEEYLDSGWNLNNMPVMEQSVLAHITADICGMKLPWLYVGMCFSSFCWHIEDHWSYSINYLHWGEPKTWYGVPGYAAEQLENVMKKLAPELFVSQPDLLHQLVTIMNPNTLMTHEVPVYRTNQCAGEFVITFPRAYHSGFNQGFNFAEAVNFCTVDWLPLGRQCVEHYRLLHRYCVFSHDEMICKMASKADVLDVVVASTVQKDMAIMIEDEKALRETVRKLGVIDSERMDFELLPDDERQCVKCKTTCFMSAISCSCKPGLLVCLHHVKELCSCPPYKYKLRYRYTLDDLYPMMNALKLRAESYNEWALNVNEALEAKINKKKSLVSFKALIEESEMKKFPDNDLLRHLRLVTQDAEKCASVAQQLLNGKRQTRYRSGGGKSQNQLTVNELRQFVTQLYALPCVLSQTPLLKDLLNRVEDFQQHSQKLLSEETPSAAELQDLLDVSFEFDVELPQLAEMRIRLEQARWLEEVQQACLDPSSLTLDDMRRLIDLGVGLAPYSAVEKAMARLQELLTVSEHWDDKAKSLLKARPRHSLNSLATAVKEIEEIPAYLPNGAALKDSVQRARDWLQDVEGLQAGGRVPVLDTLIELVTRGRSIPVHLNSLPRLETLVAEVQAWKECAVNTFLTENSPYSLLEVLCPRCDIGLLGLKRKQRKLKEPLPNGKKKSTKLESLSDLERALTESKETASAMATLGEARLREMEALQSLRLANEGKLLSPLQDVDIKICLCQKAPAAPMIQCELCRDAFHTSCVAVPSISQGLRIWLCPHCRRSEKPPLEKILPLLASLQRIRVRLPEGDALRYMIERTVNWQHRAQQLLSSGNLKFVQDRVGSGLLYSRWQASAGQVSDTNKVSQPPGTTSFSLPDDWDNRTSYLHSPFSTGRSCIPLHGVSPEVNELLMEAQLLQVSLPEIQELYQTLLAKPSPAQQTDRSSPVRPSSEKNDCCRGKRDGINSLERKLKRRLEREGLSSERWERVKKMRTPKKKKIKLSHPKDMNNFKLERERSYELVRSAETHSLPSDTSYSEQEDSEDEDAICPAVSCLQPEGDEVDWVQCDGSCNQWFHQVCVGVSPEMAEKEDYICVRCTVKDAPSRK
Sequence of Single-stranded DNA cytosine deaminase (Homo sapiens) (Q9GZX7 whole entry, looked up): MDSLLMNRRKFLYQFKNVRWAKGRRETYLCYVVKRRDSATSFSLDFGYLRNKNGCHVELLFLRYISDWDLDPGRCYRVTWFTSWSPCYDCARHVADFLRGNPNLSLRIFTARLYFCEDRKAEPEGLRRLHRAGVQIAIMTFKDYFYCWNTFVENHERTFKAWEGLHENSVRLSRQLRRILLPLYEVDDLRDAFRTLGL

Structure (SMILES) | Potency [1] | outcome [2] | Potency [3] | Potency [4] | Potency [5] | outcome [6] | Potency [7] | outcome [8] | Potency [9] | outcome [10]
CC(=O)Oc1cc(C(C)C)c(OCCN(C)C)cc1C | inactive | inactive | inactive | inactive | inactive | inactive | inactive | inactive | inactive | –
C=CCc1ccccc1OCC(O)CNC(C)C (stereo not given) | inactive | inactive | inactive | inactive | inactive | inactive | inactive | inactive | inactive | –
CN/C(=C\[N+](=O)[O-])NCCSCc1ccc(CN(C)C)o1 | inactive | inactive | inactive | inactive | inactive | inactive | inactive | inactive | inactive | inactive
NC(=O)N1c2ccccc2C=Cc2ccccc21 | inactive | inactive | inactive | inactive | inactive | inactive | inactive | inactive | inactive | –
N[C@@H](COP(=O)(O)O)C(=O)O | inactive | inactive | inactive | inactive | inactive | inactive | inactive | inactive | inactive | –
CC(C(=O)O)c1ccc(CC2CCCC2=O)cc1 (stereo not given) | inactive | inactive | inactive | inactive | inactive | inactive | inactive | inactive | inactive | –
Cc1cccc(C)c1NC(=O)C(C)N (stereo not given) | inactive | inactive | inactive | inactive | inactive | inactive | inactive | inactive | inactive | –
CC(=O)Nc1nnc(S(N)(=O)=O)s1 | inactive | inactive | inactive | inactive | inactive | inactive | inactive | inactive | inactive | –
CC(C)(C)NCC(O)c1cc(O)cc(O)c1 (stereo not given) | inactive | inactive | inactive | inactive | inactive | inactive | inactive | inactive | inactive | inactive
FC(F)(F)c1ccccc1-n1ccnc1 | inactive | inactive | inactive | inactive | inactive | inactive | inactive | inactive | inactive | inactive
CCO/C([O-])=N/c1c[n+](N2CCOCC2)no1 | inactive | inactive | inactive | inactive | inactive | inactive | inactive | inactive | inactive | –
C[C@H](CS)C(=O)N1CCC[C@H]1C(=O)O | inactive | inactive | inactive | – | – | inactive | inactive | – | – | inactive
Cc1ccc(S(=O)(=O)NC(=O)NN2CCCCCC2)cc1 | inactive | inactive | inactive | inactive | inactive | inactive | inactive | inactive | inactive | –
CC[N+](C)(C)c1cccc(O)c1 | inactive | inactive | inactive | inactive | inactive | inactive | inactive | inactive | inactive | inactive
O=C1CC2(CCCC2)CC(=O)N1CCCCN1CCN(c2ncccn2)CC1 | inactive | inactive | inactive | inactive | inactive | inactive | inactive | inactive | inactive | –
CN(C)CCN(Cc1cccs1)c1ccccn1 | inactive | inactive | inactive | inactive | inactive | inactive | inactive | inactive | inactive | –
c1cc(CN2CCCCC2)cc(OCCCNc2nc3ccccc3s2)c1 | inactive | inactive | inactive | inactive | inactive | inactive | inactive | inactive | inactive | –
OCCN1CCN(CCCN2c3ccccc3C=Cc3ccccc32)CC1 | inactive | inactive | inactive | inactive | inactive | inactive | inactive | inactive | inactive | –
NC(N)=N/N=C/c1c(Cl)cccc1Cl | inactive | inactive | inactive | inactive | – | inactive | inactive | inactive | inactive | inactive
OCCN1CCN(CC/C=C2/c3ccccc3Sc3ccc(C(F)(F)F)cc32)CC1 | inactive | inactive | inactive | inactive | – | inactive | inactive | inactive | inactive | inactive
CCCC(C(=O)OCCN(CC)CC)(c1ccccc1)c1ccccc1 | inactive | inactive | inactive | – | inactive | inactive | inactive | inactive | inactive | inactive
CC(=O)OCC1=C(C(=O)O)N2C(=O)[C@@H](NC(=O)Cc3cccs3)[C@H]2SC1 | inactive | inactive | inactive | inactive | inactive | inactive | inactive | inactive | inactive | –
CNC1(C)C2CCC(C2)C1(C)C (stereo not given) | inactive | inactive | inactive | inactive | inactive | inactive | inactive | inactive | inactive | –
CCOC(=O)C1=C(C)NC(C)=C(C(=O)OC)C1c1cccc([N+](=O)[O-])c1 (stereo not given) | inactive | inactive | inactive | 12.6 µM (active) | – | inactive | inactive | inactive | inactive | –
CC1=NS(=O)(=O)c2cc(Cl)ccc2N1 | inactive | inactive | inactive | inactive | inactive | inactive | inactive | inactive | inactive | –
